PubChem BioAssay (NCATS)
Where “and” joins values, the source holds several entries; their conditions need not be identical. Equal values may be shown once. Inconclusive results are not listed. Entries that show only a call come without a potency. Calls of active or inactive are those of the source. Unless noted, calls come from the whole dose curve; as a rule, active = well fitted curve in the direction sought with a large enough effect; inconclusive = small, poorly fitted or top-dose-only effect, or another doubt; inactive = no such curve, though single readings can be large; an effect the other way counts as inactive or inconclusive.

How the values were obtained:
[1] = molecular target: D(1A) dopamine receptor (Homo sapiens) (UniProt P21728); experiment: HTS Assay for Allosteric Agonists of the Human D1 Dopamine Receptor: Primary Screen for Potentiators (AID 488982)
Sequence of D(1A) dopamine receptor (Homo sapiens) (P21728 whole entry, looked up): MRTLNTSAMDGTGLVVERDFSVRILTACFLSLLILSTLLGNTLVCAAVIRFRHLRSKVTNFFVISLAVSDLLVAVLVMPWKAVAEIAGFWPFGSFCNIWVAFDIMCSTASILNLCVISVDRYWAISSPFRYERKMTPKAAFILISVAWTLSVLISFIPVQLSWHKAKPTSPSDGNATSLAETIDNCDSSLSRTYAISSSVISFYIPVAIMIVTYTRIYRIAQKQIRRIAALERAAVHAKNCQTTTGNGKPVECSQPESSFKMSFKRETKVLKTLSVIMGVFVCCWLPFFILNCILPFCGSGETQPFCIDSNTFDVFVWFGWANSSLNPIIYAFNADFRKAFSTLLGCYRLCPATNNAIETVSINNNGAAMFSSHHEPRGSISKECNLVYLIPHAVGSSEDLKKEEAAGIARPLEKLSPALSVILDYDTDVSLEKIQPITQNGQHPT
How it was run: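 Calcium flux in an inducible, force-coupled HEK293 Trex D1 line (overnight at 30 C): agonist mode is the 180 s kinetic read after compound; potentiator mode is the following 180 s read after dopamine at EC20.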

[2] = molecular target: ATP-dependent 6-phosphofructokinase (Trypanosoma brucei brucei) (UniProt O15648); experiment: qHTS Assay to Find Inhibitors of T. brucei phosphofructokinase: hit validation (AID 492961);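 note: luminescence reports ADP formed as PFK phosphorylates fructose-6-phosphate with ATP; series mostly up to about 51 µM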
Sequence of ATP-dependent 6-phosphofructokinase (Trypanosoma brucei brucei) (O15648 whole entry, looked up): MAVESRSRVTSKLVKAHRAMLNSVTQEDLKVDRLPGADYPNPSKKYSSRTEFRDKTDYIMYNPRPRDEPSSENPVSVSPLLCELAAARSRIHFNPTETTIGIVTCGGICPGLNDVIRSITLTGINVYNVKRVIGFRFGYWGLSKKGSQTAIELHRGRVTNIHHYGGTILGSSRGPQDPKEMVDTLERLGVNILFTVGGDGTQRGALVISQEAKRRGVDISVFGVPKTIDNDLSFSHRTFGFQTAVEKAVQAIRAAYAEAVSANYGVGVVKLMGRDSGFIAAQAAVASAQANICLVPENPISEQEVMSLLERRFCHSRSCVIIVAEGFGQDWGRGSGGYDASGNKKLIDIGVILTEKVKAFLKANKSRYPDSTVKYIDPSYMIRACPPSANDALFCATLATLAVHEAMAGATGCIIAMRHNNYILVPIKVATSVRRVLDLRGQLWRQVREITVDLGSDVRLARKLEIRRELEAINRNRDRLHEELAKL
How it was run: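 In this biochemical qHTS validation, titrated compounds were tested against 1.25 nM PFK with 0.1 mM ATP and 0.5 mM F6P. Percent activity came from controls lacking or containing enzyme.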

[3] = molecular target: ATPase family AAA domain-containing protein 5 (Homo sapiens) (UniProt Q96QE3); experiment: Validation screen for small molecules that inhibit ELG1-dependent DNA repair in human embryonic kidney (HEK293T) cells expressing luciferase-tagged ELG1 (AID 493107);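 note: cells co-treated with the DNA-damaging agent 5-fluorouridine alongside compound; series mostly up to about 46 µM; inhibitors lower the ELG1-luciferase luminescence signal; nearly all actives have a fitted effect of over 70% in size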
Sequence of ATPase family AAA domain-containing protein 5 (Homo sapiens) (Q96QE3 whole entry, looked up, the tested form may be a part): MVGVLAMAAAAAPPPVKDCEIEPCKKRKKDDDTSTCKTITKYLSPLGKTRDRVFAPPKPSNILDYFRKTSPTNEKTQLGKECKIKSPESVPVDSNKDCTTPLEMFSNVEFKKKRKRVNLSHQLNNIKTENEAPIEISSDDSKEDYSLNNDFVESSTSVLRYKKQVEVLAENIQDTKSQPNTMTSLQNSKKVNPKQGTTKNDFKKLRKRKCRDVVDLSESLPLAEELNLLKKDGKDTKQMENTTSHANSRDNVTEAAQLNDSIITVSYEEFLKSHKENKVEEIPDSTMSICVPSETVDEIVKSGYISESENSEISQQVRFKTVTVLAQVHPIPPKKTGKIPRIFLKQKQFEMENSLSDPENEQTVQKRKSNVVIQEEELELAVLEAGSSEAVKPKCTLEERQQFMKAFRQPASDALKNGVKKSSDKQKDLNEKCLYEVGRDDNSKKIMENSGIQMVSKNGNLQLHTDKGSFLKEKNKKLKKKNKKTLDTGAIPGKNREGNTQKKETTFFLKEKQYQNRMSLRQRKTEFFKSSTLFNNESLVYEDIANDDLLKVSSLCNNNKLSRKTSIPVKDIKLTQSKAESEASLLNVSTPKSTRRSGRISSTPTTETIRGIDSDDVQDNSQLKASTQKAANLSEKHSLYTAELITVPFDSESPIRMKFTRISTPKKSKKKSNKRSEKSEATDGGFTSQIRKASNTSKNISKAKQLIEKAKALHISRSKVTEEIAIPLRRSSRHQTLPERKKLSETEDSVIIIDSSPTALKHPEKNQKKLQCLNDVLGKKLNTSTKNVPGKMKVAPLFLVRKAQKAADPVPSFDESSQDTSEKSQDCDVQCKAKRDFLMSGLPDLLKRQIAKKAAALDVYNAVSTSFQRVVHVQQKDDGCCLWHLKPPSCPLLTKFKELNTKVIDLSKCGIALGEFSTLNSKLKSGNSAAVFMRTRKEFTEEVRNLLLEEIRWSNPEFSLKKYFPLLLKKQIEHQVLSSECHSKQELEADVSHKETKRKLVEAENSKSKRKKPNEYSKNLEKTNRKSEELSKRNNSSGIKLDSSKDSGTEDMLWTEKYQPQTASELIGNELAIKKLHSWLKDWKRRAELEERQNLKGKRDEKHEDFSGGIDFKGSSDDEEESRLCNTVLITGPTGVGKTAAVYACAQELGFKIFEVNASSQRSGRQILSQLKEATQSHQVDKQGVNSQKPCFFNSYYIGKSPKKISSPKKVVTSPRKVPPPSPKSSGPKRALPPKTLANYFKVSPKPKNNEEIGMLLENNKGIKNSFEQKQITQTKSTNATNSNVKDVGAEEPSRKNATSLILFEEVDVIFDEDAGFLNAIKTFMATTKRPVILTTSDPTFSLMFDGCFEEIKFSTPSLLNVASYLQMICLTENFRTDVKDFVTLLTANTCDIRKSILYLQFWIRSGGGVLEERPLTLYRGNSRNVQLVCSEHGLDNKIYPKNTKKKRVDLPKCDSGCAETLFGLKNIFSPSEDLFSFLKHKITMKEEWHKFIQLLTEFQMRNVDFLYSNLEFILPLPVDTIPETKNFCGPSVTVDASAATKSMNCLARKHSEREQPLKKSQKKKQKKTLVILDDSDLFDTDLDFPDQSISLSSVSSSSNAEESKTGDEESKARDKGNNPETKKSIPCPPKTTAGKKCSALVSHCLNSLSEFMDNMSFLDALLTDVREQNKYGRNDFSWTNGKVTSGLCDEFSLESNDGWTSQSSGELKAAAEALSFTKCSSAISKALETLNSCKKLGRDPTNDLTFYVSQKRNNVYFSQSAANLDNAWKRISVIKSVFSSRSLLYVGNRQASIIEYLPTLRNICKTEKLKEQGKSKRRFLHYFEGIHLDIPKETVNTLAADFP
How it was run: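 Luminescence from ONE-Glo, developed 30 min at room temperature, served as read-out of ELG1-luciferase levels. Beforehand, reporter HEK293T cells received 5-fluorouridine plus test compound for 16 hr at 37 °C.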

[4] = Nrf2 qHTS screen for inhibitors: Validation (AID 493153; active = well fitted inhibition curve with a large enough effect in the main read-out, with a control signal flat, not every such curve was filed as active); conditions: Potency: luciferase luminescence; viability change: measured here: cytotoxicity max response
How it was run: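 Luminescence from an ARE-firefly luciferase reporter in A549 cells gives Nrf2 inhibition; an earlier CellTiter-Fluor fluorescent read flags cytotoxicity. Cells in 5% FBS OPTI-MEM received compound dilution series for 18-24 h at 37°C.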

[5] = qHTS for Inhibitors of Cell Surface uPA Generation: Validation Assay (AID 493164)
How it was run: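 RAW 264.7 cells (4000/well) were plated overnight, then exposed for 18 h at 37 C, 5% CO2 to compounds in a 7-point 1:5 titration (2.45 nM–38.3 uM final). Intracellular ATP was read by ATP-Lite luminescence.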

[6] = molecular target: Galactokinase (Homo sapiens) (UniProt P51570); experiment: qHTS Validation Assay for Inhibitors of Human Galactokinase (GALK) (AID 493189)
Sequence of Galactokinase (Homo sapiens) (P51570 whole entry, looked up): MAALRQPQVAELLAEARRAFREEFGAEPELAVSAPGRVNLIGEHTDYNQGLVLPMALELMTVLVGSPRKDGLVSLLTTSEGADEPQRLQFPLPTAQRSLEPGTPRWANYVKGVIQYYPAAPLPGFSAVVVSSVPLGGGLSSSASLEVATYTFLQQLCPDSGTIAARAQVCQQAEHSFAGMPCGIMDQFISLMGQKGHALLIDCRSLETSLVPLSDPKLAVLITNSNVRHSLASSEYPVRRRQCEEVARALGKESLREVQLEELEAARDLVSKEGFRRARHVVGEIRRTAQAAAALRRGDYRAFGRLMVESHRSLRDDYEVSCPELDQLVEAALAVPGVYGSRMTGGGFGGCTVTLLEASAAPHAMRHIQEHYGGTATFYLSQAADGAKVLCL
How it was run: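 GALK (5 nM) with 35 uM ATP and 100 uM galactose in HEPES pH8.0, MgCl2, NaCl, DTT, BSA; 1 h at room temperature. Residual ATP read by Kinase-Glo Plus luminescence after 10 min.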

[7] = Validation screen for small molecules that induce DNA re-replication in SW480 colon adenocarcinoma cells (AID 504364)
How it was run: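 250 cells/well; compound pinned in; 48 hr, 37 C, 5% CO2; Hoechst added, 40 min; nuclear fluorescence imaged, 405 ex / 500-530 em; re-replication scored as increase in high-intensity nuclei.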

[8] = molecular target: Peptidyl-prolyl cis-trans isomerase NIMA-interacting 1 (Homo sapiens) (UniProt Q13526); experiment: qHTS Validation Assay to Find Inhibitors of Pin1 (AID 504536; active = well fitted inhibition curve with a large enough effect in the polarisation, with a control signal flat, not every such curve was filed as active; the % refers to the polarisation)
Sequence of Peptidyl-prolyl cis-trans isomerase NIMA-interacting 1 (Homo sapiens) (Q13526 whole entry, looked up): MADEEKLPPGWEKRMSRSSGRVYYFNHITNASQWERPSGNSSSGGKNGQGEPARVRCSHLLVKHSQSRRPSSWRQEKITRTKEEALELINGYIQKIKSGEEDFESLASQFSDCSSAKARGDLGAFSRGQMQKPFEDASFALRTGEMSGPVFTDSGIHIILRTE
How it was run: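 Fluorescence polarization competition: compounds (titration) displace HiFluor-488-labeled Pin1-1b peptide from Pin1 (0.3 uM final) in pH 7.5 HEPES buffer with DTT, 10 min at room temperature; %Activity normalized to no-enzyme wells, curves fitted.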

[9] = molecular target: Phosphoglycerate kinase, glycosomal (Trypanosoma brucei brucei) (UniProt P07378); experiment: qHTS Validation Assay to Find Inhibitors of Phosphoglycerate Kinase (AID 504547)
Sequence of Phosphoglycerate kinase, glycosomal (Trypanosoma brucei brucei) (P07378 whole entry, looked up): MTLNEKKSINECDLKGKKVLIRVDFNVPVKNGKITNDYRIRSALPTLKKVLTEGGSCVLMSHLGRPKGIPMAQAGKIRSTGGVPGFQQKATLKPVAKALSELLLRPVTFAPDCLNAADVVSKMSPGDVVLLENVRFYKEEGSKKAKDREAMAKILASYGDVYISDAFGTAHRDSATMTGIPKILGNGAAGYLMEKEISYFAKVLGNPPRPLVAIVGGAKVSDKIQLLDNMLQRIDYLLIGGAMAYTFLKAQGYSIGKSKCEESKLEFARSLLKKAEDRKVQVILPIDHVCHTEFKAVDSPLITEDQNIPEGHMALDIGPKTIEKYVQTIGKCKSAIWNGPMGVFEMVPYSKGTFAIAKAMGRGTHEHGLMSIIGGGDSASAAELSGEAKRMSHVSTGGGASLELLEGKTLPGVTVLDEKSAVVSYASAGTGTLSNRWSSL
How it was run: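 Inhibition of the enzyme is judged by a Kinase-Glo Plus luminescent signal following a one-hour incubation at room temperature. Because 1,3-BPG is unstable, it is made in situ by GAPDH at 100nM final; no-PGK wells define the baseline.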

[10] = molecular target: phosphoglycerate mutase (Leishmania major) (UniProt Q4Q090); experiment: qHTS Validation Assay to Find Inhibitors of Phosphoglycerate Mutase (AID 504548); note: series mostly up to about 58 µM
How it was run: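 Lm PGAM at 1.25 nM final with substrate in 100 mM TEA pH 7.6, 5 mM MgCl2, 0.01% Tween-20; 45 min at room temperature. Kinase-GloPlus added, 10 min, end-point luminescence read.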

[11] = molecular target: Ubiquitin carboxyl-terminal hydrolase 1 (Homo sapiens) (UniProt O94782); experiment: Inhibitors of USP1/UAF1: Pilot qHTS (AID 504865);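 note: rhodamine fluorescence freed from ubiquitin-rhodamine substrate followed over time; top concentration of the series differs between compounds; nearly all actives have a fitted effect of over 35% in size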
Sequence of Ubiquitin carboxyl-terminal hydrolase 1 (Homo sapiens) (O94782 whole entry, looked up): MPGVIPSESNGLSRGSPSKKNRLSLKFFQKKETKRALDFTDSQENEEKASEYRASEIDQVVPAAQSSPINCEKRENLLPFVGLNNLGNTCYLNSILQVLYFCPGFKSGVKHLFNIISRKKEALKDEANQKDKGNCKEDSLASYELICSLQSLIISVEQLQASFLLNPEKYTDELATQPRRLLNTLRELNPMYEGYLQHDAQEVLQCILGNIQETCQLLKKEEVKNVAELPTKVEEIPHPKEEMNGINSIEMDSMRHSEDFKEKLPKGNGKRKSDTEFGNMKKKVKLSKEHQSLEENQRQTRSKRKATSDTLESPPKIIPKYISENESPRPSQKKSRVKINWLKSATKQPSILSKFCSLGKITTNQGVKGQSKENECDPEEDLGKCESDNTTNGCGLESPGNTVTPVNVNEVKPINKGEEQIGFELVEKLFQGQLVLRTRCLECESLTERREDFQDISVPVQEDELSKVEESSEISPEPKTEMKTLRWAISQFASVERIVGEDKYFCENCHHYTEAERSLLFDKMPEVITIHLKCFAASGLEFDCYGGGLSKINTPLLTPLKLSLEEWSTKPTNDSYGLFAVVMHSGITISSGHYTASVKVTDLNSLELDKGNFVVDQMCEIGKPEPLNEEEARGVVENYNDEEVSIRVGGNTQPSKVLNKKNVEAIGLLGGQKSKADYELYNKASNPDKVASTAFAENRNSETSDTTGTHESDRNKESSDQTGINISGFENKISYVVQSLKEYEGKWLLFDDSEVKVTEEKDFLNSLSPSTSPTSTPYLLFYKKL
How it was run: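 USP1/UAF1 complex (1nM) preincubated with compound 15 min at room temperature, then Ub-Rho substrate (150nM final) added. Fluorescence read kinetically at 480/540 nm, 6 reads every 60 seconds. Buffer: 50mM HEPES pH 7.8, 0.5mM EDTA, 0.1 mg/ml BSA, 1mM TCEP, 0.01% Tween-20.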

[12] = qHTS for Inhibitors of ATXN expression: Validation of Cytotoxic Assay (AID 588349)
How it was run: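 Read-out: ATP-based luminescence (CellTiter Glo) reflecting viability of HEK293 cells after 72 hr incubation at 37 degrees C with a concentration series of each compound.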

[13] = Validation screen for small molecules that induce genotoxicity in human embryonic kidney (HEK293T) cells expressing luciferase-tagged ELG1 (AID 493106)
How it was run: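 Luminescence from an ELG1-luciferase fusion serves as the read-out, rising when genetic stress elevates ELG1 protein. HEK293T reporter cells (2,000 per well) received 23 nL compound, incubated 16 hr at 37 °C, then ONE-Glo for 30 min at room temperature.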

[14] = molecular target: DNA dC->dU-editing enzyme APOBEC-3G (Homo sapiens) (UniProt Q9HC16); experiment: qHTS for inhibitors of Vif-A3G interactions: Validation (AID 588379)
How it was run: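 HeLa cells stably expressing Vif and A3G-eYFP, 700 cells/well, incubated overnight at 37 deg C, then exposed to compound overnight at 37 deg C. Inhibition of Vif-mediated degradation read as increased yellow fluorescence (Ex 488/Em 500-530) by laser-scanning cytometry.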

[15] = qHTS for Inhibitors of ATXN expression: Validation (AID 588378); note: series mostly up to about 57 µM; nearly all actives have a fitted effect of over 75% in size
How it was run: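 Luminescence from an ATXN2-FFLuc reporter in HEK293 cells served as read-out after 24 h compound treatment at 37 degrees C; CellTiter-Fluor fluorescence was recorded first to assess viability.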

[16] = molecular target: Thyrotropin-releasing hormone receptor (Homo sapiens) (UniProt P34981); experiment: qHTS for Small Molecule Agonists and Allosteric Enhancers of Human TRH Receptor: Validation Screen for Agonists (AID 493127;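 active = calcium activation more than 3 SD above the typical response in the agonist read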;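 note: intracellular calcium rise by fluo-8 fluorescence before TRH EC20 addition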); conditions: TRH receptor agonist cell assay; at 2 µM; stronger effect = higher value
Sequence of Thyrotropin-releasing hormone receptor (Homo sapiens) (P34981 whole entry, looked up): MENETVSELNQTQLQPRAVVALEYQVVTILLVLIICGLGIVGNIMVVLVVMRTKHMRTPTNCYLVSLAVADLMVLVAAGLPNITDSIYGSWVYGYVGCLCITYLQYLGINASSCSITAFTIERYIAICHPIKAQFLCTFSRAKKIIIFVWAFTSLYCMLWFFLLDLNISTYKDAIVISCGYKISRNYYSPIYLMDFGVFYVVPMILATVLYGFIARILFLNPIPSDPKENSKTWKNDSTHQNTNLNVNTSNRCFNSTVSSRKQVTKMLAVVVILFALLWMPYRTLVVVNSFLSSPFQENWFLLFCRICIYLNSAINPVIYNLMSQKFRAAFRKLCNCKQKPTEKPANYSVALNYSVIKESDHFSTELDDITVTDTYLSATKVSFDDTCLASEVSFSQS
How it was run: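 Cells 2000/well, 10% FCS, 18 h 33.5C/5% CO2 → fluo-8 Ca dye, RT 30 min–1.5 h → FDSS baseline 10 × 1 s → compound added → 230 cycles (1 s/cycle) agonist mode. TRH controls.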

[17] = molecular target: Estrogen receptor (Homo sapiens) (UniProt P03372); experiment: qHTS assay for small molecule antagonists of estrogen receptor alpha signaling (AID 588513; active = well fitted curve in the direction sought with a large enough effect in the signal ratio, with a control signal flat, not every such curve was filed as active; the % refers to the signal ratio)
How it was run: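 ER-alpha-UAS-bla GripTite HEK 293 cells in medium with 2% charcoal/dextran-treated FBS were preincubated 4 h at 37 C, dosed with compound (1:2 titration), stimulated with 0.5nM 17-beta-estradiol for 18 h, then read by CCF4 beta-lactamase fluorescence.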

[18] = molecular target: Estrogen receptor (Homo sapiens) (UniProt P03372); experiment: qHTS assay for small molecule agonists of estrogen receptor alpha signaling (AID 588514; calls by dose curve; note: nearly all actives have a fitted effect of over 70% in size)
How it was run: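 Cells were plated at 5000/well, incubated 4 hrs at 37 C, dosed with compound titration series, incubated 18 hrs at 37 C, loaded with CCF4 dye for 2 hrs at RT, then fluorescence was read.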

[19] = molecular target: Androgen receptor (Homo sapiens) (UniProt P10275); experiment: qHTS assay for small molecule agonists of androgen receptor signaling (AID 588515; active = well fitted curve in the direction sought with a large enough effect in the signal ratio, with a control signal flat; the % refers to the signal ratio); conditions: AR-UAS-bla HEK293, beta-lactamase ratio, agonist 16 h; activation: stronger effect = higher value
How it was run: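 EC50 and efficacy came from Hill fits of titrations (up to 92 uM) normalized to 30 nM R1881 as 100% and DMSO as 0%. Compound exposure was 16 h at 37 C on AR-UAS-bla HEK293 cells, with a 405/460/530 nm CCF4 fluorescence read.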

For `CN1CCN(C2=Nc3ccccc3Oc3ccc(Cl)cc32)CC1`, the Potency [1] was “inactive”, the outcome [2] was “inactive” and the Potency [3] was “inactive”. For the same compound, the Potency [4] was “inactive”, the viability change [4] was -14.3% and the outcome [5] was “inactive”. For the same compound, the outcome [6] was “inactive”, the outcome [7] was “inactive” and the outcome [8] was “inactive”. For the same compound, the outcome [9] was “inactive”, the outcome [10] was “inactive” and the Potency [11] was “inactive”. The Potency [12] was “inactive”.

With `c1cc(CN2CCCCC2)cc(OCCCNc2nc3ccccc3s2)c1` the Potency [1] was “inactive”, the outcome [2] was “inactive” and the Potency [13] was “inactive”. For the same compound, the Potency [3] was “inactive”, the Potency [4] was “inactive” and the viability change [4] was -17%. For the same compound, the outcome [5] was “inactive”, the outcome [6] was “inactive” and the outcome [8] was “inactive”. The outcome [10] was “inactive”, the Potency [11] was “inactive” and the outcome [14] was “inactive”.

In the case of `CN(C)CC[C@@H](c1ccc(Br)cc1)c1ccccn1`, the Potency [1] was “inactive”, the outcome [2] was “inactive” and the Potency [13] was “inactive”. The Potency [3] was “inactive”, the Potency [4] was “inactive” and the viability change [4] was 1.19%. For the same compound, the outcome [6] was “inactive”, the outcome [7] was “inactive” and the outcome [8] was “inactive”. The outcome [9] was “inactive”, the outcome [10] was “inactive” and the Potency [11] was “inactive”. For the same compound, the Potency [12] was “inactive” and the Potency [15] was “inactive”.

For `Cc1ccc(S(=O)(=O)NC(=O)NN2CCCCCC2)cc1`, the Potency [1] was “inactive”, the Potency [13] was “inactive” and the Potency [3] was “inactive”. The activation [16] was 0.188% (inactive), the Potency [4] was “inactive” and the viability change [4] was -3.67%. For the same compound, the outcome [5] was “inactive”, the outcome [6] was “inactive” and the outcome [7] was “inactive”. For the same compound, the outcome [8] was “inactive”, the outcome [9] was “inactive” and the outcome [10] was “inactive”. The Potency [12] was “inactive”, the Potency [15] was “inactive” and the outcome [17] was “inactive”. For the same compound, the Potency [18] was “inactive”.

With `CCCNC(C)C(=O)Nc1ccccc1C` (stereo not given) the Potency [1] was “inactive”, the Potency [13] was “inactive” and the Potency [3] was “inactive”. For the same compound, the activation [16] was 1.5% (inactive), the Potency [4] was “inactive” and the viability change [4] was -6.89%. The outcome [6] was “inactive”, the outcome [7] was “inactive” and the outcome [8] was “inactive”. The Potency [11] was “inactive” and the Potency [15] was “inactive”.

In the case of `C(=C\c1ccccc1)/CN1CCN(C(c2ccccc2)c2ccccc2)CC1`, the Potency [1] was “inactive”, the Potency [13] was “inactive” and the Potency [3] was “inactive”. For the same compound, the activation [16] was 0.438% (inactive), the Potency [4] was “inactive” and the viability change [4] was -2.4%. For the same compound, the outcome [5] was “inactive”, the outcome [6] was “inactive” and the outcome [7] was “inactive”. For the same compound, the outcome [8] was “inactive”, the outcome [9] was “inactive” and the outcome [10] was “inactive”. The Potency [12] was “inactive” and the Potency [15] was “inactive”.

In the case of `CCCCOCCOCCOCc1cc2c(cc1CCC)OCO2`, the outcome [2] was “inactive”, the Potency [11] was “inactive” and the activation [19] was 19.3% (inactive) and -3.12% (inactive).

With `CN1C[C@H](C(=O)N[C@]2(C)O[C@@]3(O)[C@@H]4CCCN4C(=O)[C@H](Cc4ccccc4)N3C2=O)C[C@@H]2c3cccc4[nH]cc(c34)C[C@H]21` the Potency [13] was “inactive”, the Potency [4] was “inactive” and the viability change [4] was -1.86%. For the same compound, the outcome [8] was “inactive”, the outcome [9] was “inactive” and the Potency [12] was “inactive”. For the same compound, the Potency [15] was “inactive”.
